These results are taken from PubChem BioAssay (NCI).

The panel holds about 83,000 compounds, 20% with a hit somewhere; the sample as a whole holds those more often.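 Note: values are percent growth. 100 is the growth of untreated cells, values between 100 and 0 indicate rising inhibition; between -100 and 0 indicates cell death.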 Values without a mark were called inactive. Calls of active or inactive are those of the source. The calls were made as follows: active = growth percent below 10; inactive = the rest.

In this test the test system is HL-60(TB) leukemia. The experiment in a line: NCI-60 one-dose screen, 48 h (100 = growth as untreated, 0 = no growth, -100 = all killed). Particulars: 10 µM unless noted.
For the compound `CCN1CCN(c2nc(C)cc(NCc3cc(Nc4ccnc5cc(Cl)ccc45)ccc3F)n2)CC1`, the growth was -7.3% (active). For `COC(=O)[C@]12CC[C@@H](C)[C@H](C)[C@@H]1C1=CC[C@@H]3[C@@]4(C)C[C@@H](OC(C)=O)[C@H](O)[C@@](C)(COC(C)=O)[C@@H]4[C@H](O)C[C@@]3(C)[C@]1(C)CC2` the value was -41.6% (active); for `O=[N+]([O-])c1ccc(-c2cn3nc(-c4c[nH]c5ccccc45)sc3n2)cc1`, 95.3%; for `COc1ccc(-n2cnc3c(sc4ncc(Cl)cc43)c2=O)cc1`, 90.1%. In the case of `Cc1ccc(O)c(C(=O)c2ccccc2Cl)c1` it was 112%; in that of `O=c1ccccc(-c2ccc(-c3ccco3)cc2)c1O`, -30.3% (active); in that of `CCCCCCCC/C=C\CCCCCCCCOc1ccc(CC(=O)NCC[N+]2(C)CCOCC2)cc1`, -14% (active). For `Cc1nn(-c2ccccc2)c2nc(Cl)c(C=O)c(-c3ccccc3)c12` the value was 95.8%; for `O=C(/C=C(/C=C/c1coc2ccccc12)OB(F)F)/C=C/c1coc2ccccc12`, 88.6%. As to `COC(=O)[C@]12CC[C@@H](C)[C@H](C)[C@@H]1C1=CC[C@@H]3[C@@]4(C)C(C=O)=C[C@@](C)(COS(C)(=O)=O)C4=CC[C@@]3(C)[C@]1(C)CC2`, the growth was -34.8% (active). As for `Cc1cc(Cl)ccc1Nc1nc(C(F)(F)F)ccc1C(=O)N/N=C/c1cccc(O)c1`, the growth is 4.08% (active). In the case of `COc1cc(OC)c(C(=O)/C=C/c2ccc(C#N)cc2)c(OC)c1` it was -7.85% (active). Take `N#Cc1cnn(C(=O)c2nn(-c3ccc(Cl)cc3)cc2O)c1N`: the growth was -50.1% (active). In the case of `COc1cc(C2CC(c3ccc(N(C)C)cc3)=NN2C(C)=O)cc(OC)c1OC` (stereo not given) it was -3.98% (active); in that of `CCSC1=NC2C(N(CC)C(=O)N2CC)N1/N=C/C=C/c1ccccc1[N+](=O)[O-]` (stereo not given), -49.4% (active).

As for `CS(=O)(=O)Nc1cncc(-c2ccc3ncnc(Nc4cncc(Cl)c4)c3c2)c1`, the growth is 71.5%. For `Cn1c(=O)cc2c3c(c(NCCCO)ccc31)C(=O)c1ccccc1-2` the value was 50.8%; for `COc1c(O)c(O)cc2c3c(oc12)CC(c1ccc2c(c1)OCO2)CC3=O` (stereo not given), 61.1%; for `NC(N)=N/N=C(\N=Nc1ccccc1)c1ccc(Cl)cc1`, -8.35% (active). For `O=C(NC1CCCCC1)C(c1cccs1)N(CCc1ccccc1)C(=O)c1ccco1` (stereo not given) the value was 100%; for `O=C(CCCCCn1c2ccccc2c2c3c(c4c5ccccc5[nH]c4c21)C(=O)N(O)C3=O)N1CCOCC1`, 44.6%. For `Cc1cc(C)c(/C=C2\C(=O)Nc3ccc(NC(=O)CCCCCCC(=O)NO)cc32)[nH]1`, the growth is 19.4%. In the case of `O=C1CCn2c1c(O)c1ccccc1c2=O` it was 110%; in that of `CCC(=O)Oc1ccc(OC)cc1`, 82.6%; in that of `COc1cc(/C=C/C(=O)/C=C(O)/C=C/c2ccc(OC(=O)C34CC5CC(CC(C5)C3)C4)c(OC)c2)ccc1OC(=O)C12CC3CC(CC(C3)C1)C2`, 104%. In the case of `CCOC(=O)c1c(C)nc2c(c1N)/C(=C/c1ccc[nH]1)C(=O)N2Cc1ccc(C(F)(F)F)cc1` it was 96.7%.

With `COc1ccc(-c2nc(SCCC(C)C)nc(N/N=C(/C)c3ccc(C)cc3)c2C#N)cc1`, the growth was 89.8%. For `[O-][n+]1c2ccccc2[n+]([O-])c2c3ccccc3[nH]c21` the value was 100%; for `CCN1C(=O)N(CC)C2C1NC(=O)N2/N=C/C=C/c1ccccc1` (stereo not given), 0.782% (active); for `Cc1nc(Nc2ccc(NC(=S)Nc3ccccc3)cc2)nc2nc(Nc3cccc(Cl)c3)[nH]c(=O)c12`, 57.1%. In the case of `CCCCCCCCCCCCCCn1c2ccccc2c2c3c(c4c5cc(OC)ccc5oc4c21)C(=O)NC3=O` it was 115%; in that of `O=C(Nc1ccc(CN2CCOCC2)c(C(F)(F)F)c1)c1nc2ccc3[nH]ncc3c2c2c1CCCC2`, 98.1%; in that of `C[C@H]1OC(=O)/C=C/[C@@H](O)[C@@H](O)CCCCCCCC[C@@H]1O`, 99.6%. In the case of `Cc1n(Cc2ccc3ccccc3n2)cc[n+]1Cc1ccc2ccccc2n1` it was 34.2%; in that of `COc1ccc(Cn2cc3c(c2-c2cc(OC)c(OC)c(OC)c2)CCc2cnoc2-3)cc1[N+](=O)[O-]`, 11%; in that of `C=CCN(CC=C)C(=O)[C@H](CC)[C@@H]1CC[C@@H](C)[C@@H]([C@H](C)[C@@H](O)[C@@H](C)C(=O)[C@H](CC)C2O[C@]3(C=C[C@@H](O)[C@]4(CC[C@@](C)([C@H]5CC[C@](O)(CC)[C@H](C)O5)O4)O3)[C@H](C)C[C@@H]2C)O1` (stereo not given in full), -36.8% (active). For `Cc1nnc(Nc2ccc(NC(=O)Nc3ccc(Cl)cc3)cc2)c2ccccc12`, the growth was -34.8% (active). In the case of `Cc1nc(N)nc2c1CCC(Nc1ccccc1)S2` (stereo not given) it was 97.1%. In the case of `CC(N)C(Cc1ccc(Cl)cc1)c1ccc(Cl)cc1` (stereo not given) it was 25.9%; in that of `COc1ccc(-c2nn(-c3cccc(Cl)c3)cc2-c2cc(-c3cccs3)[nH]c(=S)n2)cc1`, 46.4%.
